PBM binding z-score data for 40 sequences are collected here from the supplement of paper PMC6555819.

This assay relates to LXRa homodimer (NR concentration 270 nM). Kind of assay: PBM binding z-score (relative to random genomic background probes); higher = stronger binding; sequences stand for … in GC…GCGATTGACAGCGTAGAATGAAGG
In a few lines: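 Probes were double-stranded and carried 34-nt variable regions with direct-repeat seeds, single-nucleotide variants, half-site ablations and random human genomic background sequences, printed on custom Agilent 4×180K protein-binding microarrays. Arrays were incubated 1 h with ligand-free nuclear receptor dimers in PBS pH 7.4, 2% milk, 0.02% Triton X-100, 1 mM DTT, 0.2 mg/mL BSA and 0.4 mg/ml salmon testes DNA. Antibodies against each partner (one per run) detected binding, and scanned fluorescence was regression-normalized. Binding z-scores use the random background probes as reference.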
With CCCACTGGGGCATAAGGTTACCATAAGCCAGCCC, the PBM binding z-score is -0.234.

As for GCTTACGGGTCAAACGTTATAGCATGAATAGAAT, the PBM binding z-score is -0.166.

TCTCGGATGACACGAAGGTCAGAGCTTTCCAGAG: the PBM binding z-score stood at 0.495.

As for ATCTCTAGGTAAAATTTCAGTGAATCCCGAGGAT, the PBM binding z-score is -0.0647.

Take CATACAGGGTCAGCTAGGCGAGAGTAGGGACGGC: the PBM binding z-score is -0.0386.

In turn, GAAACGAGGGCAAGTTGATAGCAGAGTTTGATGG showed a PBM binding z-score of -0.42.

For GCATATAGGTAATACAAGGTGAAAATCCGATTGT, the PBM binding z-score turned out to be 0.125.

The sequence CCTAGTTGGTCAGGAGGTCAGACACCGGATATGA had a PBM binding z-score of 0.868.

For CCTTACGGCTCACGAGGTTATAGCACGACGAGCG, the PBM binding z-score was found to be 0.155.

Sequence CCTCGGAGGAGAACAGGAGGTCAGAGCTGCCAGA came in with a PBM binding z-score of 1.57.

The sequence TAGCCTTGGTCATGCGGGCCAGTATAGTGTCGGC returned a PBM binding z-score of -0.986.

AGAATGAGTTTACCAAAGATCAGGGAAACGCTTG showed a PBM binding z-score of -0.355.

With ACTCGGAGGACAAAGGTCTGAGCTACGCCAGTGA, the PBM binding z-score is -0.354.

The sequence TTACCAAGGGGAAAGGTCGTTGATGCACGCCTTG yielded a PBM binding z-score of -0.0678.

In turn, CCTACTGGGCCACGAATGGTCATTGATTCAGTGA showed a PBM binding z-score of -0.579.

Take CGTCAAAGTTCAACTAAGGAAACGTAAAGCACGC: the PBM binding z-score is 3.78.

In turn, TCTTGTAGATCAAGGAGGTTAAGAAAGCCTGAGT displayed a PBM binding z-score of -0.308.

AATACAGGGTCACTAGGACAGAGTAGGTACGAAT gave a PBM binding z-score of 1.08.

Take GTTCGGAGGACAAGGTCAGAGCTTTGTCCGTAGA: the PBM binding z-score is -0.204.

TGAATGAGGTTAAAGATCAGGTAACGTGGCGTCG registered a PBM binding z-score of -0.204.

AATACAGGGTCACTAGGCCAGATTAGGTACGAAT gave a PBM binding z-score of 1.09.

Consider GCAGACAGGTGTAACGCAGGTAACTCAGGGTGGC, for which the PBM binding z-score was -1.09.

CTACCAAGGTGAACAAGGTCGCTGATTACTATTC registered a PBM binding z-score of -0.405.

Sequence CTTAGCAGGCCAGGGTCACTCAAGCATTTCGCTT gave a PBM binding z-score of -0.276.

The sequence CCTACTGAGCCATTCAGAGGTCATTGATCATATG yielded a PBM binding z-score of 6.83.

GGAAAGAGGGCAAGTTGATAGCAGAGTTTGATGG showed a PBM binding z-score of 0.345.

The sequence ATCTCTAGGTAACAAGTTCAGTGGAAGAGAGGAC returned a PBM binding z-score of 0.58.

As to TCTCGGCGGACACGAAAGGTCAGAGCTCGACATC, the PBM binding z-score amounted to 2.3.

On to CCTTACTGGTCACTGACAGGTTATAGCATTTGGA, for which the PBM binding z-score was found to be 0.811.

CGACCAAGGTCAGCAGGTCAGTGAAAGCGACGTG: the PBM binding z-score is -0.15.

TCTTGTAGATCAACAGAGGTTAAGAAAGTGCGCT displayed a PBM binding z-score of 0.564.

With CCTAGTTGGTCAAGGTCACACTCGCTATAGGTAC, the PBM binding z-score was determined as 2.41.

CAAACTAGGTCAAGAGATCAAAGTCCGCTTCCCG yielded a PBM binding z-score of 0.62.

In the case of CTACTAAGGTGAACAAGGTCGTTGATTACTATTC, the PBM binding z-score was determined as 0.193.

As to CGTCCAAGGTCAAGGCCAGTGAAAGAGACTCGAA, the PBM binding z-score stood at 0.208.

The sequence ATCTCTGGGTAAGACTCAGTTCAGTGAAGAACGC registered a PBM binding z-score of 0.369.

In turn, GCTAGTTGGTCAGTAAAAGGACACACACCGGTCG had a PBM binding z-score of 0.213.

CCGACTGGGCCAAAAAGGTCATTGATGCCGATAA displayed a PBM binding z-score of 2.8.

TAGCCTAGGTCATTCAGGGGCCAGGATAGAAAGC came in with a PBM binding z-score of 0.311.

In turn, GCGACTGGGGCAGCAGCAGGTTACCATAACTTAA gave a PBM binding z-score of -0.621.
